Each structure is given as a SMILES string. Results with a measured potency or affinity are listed apart. Results filed as inconclusive are left out. Calls of active or inactive are those of the source. The rule behind the calls is not given here.

The nature of this experiment: HepG2 cell cytotoxicity, cytotoxicity control, set 6 (AID 602432). As to conditions: series mostly up to 50 µM.
Turning to `O=C(CSc1nc2c(c(=O)[nH]1)CCC2)NC1CCCCC1`, the result was inactive.

For `O=C(c1ccc(CNc2c(N3CCOCC3)c(=O)c2=O)cc1)N1CCN(c2ccccc2)CC1`, the result was inactive.

In the case of `O=C(CSc1nc2ccccc2c(=O)[nH]1)NC1CCCCC1`, the outcome was inactive.

Consider `COc1ccc(NC(=O)NCc2ccc(C(=O)N3CCC(c4ccccc4)CC3)cc2)cc1`, for which the outcome was inactive.

On to `CC(C)CCNC(=O)CSc1nc2c(c(=O)[nH]1)CCCC2`, for which the call was inactive.

For `COCCNC(=O)CSc1nc2ccccc2c(=O)[nH]1`, the call was inactive.

On to `CC(C)CCNC(=O)CSc1nc2ccccc2c(=O)[nH]1`, for which the call was inactive.

For `CC(C)CCNC(=O)CSc1nc2c(c(=O)[nH]1)CCCCC2`, the compound was classed as inactive.

For the compound `O=C(CSc1nc2ccccc2c(=O)[nH]1)NC1CCOCC1`, the call was inactive.

Take `O=C(CSc1nc2c(c(=O)[nH]1)CN(Cc1ccccc1)CC2)NC1CCCCC1`: the outcome was inactive.

As for `O=C(c1ccc(CNc2c(N3CCCC3)c(=O)c2=O)cc1)N1CCN(c2ccccc2)CC1`, the call was inactive.

On to `O=C(CSc1nc2c(c(=O)[nH]1)CCCC2)NC1CCCCC1`, for which the compound was classed as inactive.

Consider `CC1CCCN(c2c(NCc3ccc(C(=O)N4CC=C(c5ccccc5)CC4)cc3)c(=O)c2=O)C1` (configuration not stated), for which the compound was classed as inactive.

Regarding `COC(=O)C(Cc1ccccc1)NC(=O)CSc1nc2ccccc2c(=O)[nH]1` (configuration not stated), the call was inactive.

On to `O=C(NCc1ccc(C(=O)N2CCN(c3ccccc3)CC2)cc1)NC1CCCCC1`, for which the outcome was inactive.

`O=C(c1ccc(CNc2c(N3CCOCC3)c(=O)c2=O)cc1)N1CCC(c2ccccc2)CC1`: the compound was called inactive.

Take `O=C(c1ccc(CNc2c(N3CCCC3)c(=O)c2=O)cc1)N1CCC(c2ccccc2)CC1`: the call was inactive.

The record behind these values is PubChem BioAssay AID602432 (Southern Research Specialized Biocontainment Screening …, 2012).
